# Data from PubChem BioAssay (NCATS).
# Records with an inconclusive call do not appear. Unmarked numbers belong to inactive results. Activity calls are given as the source filed them. Calls follow the shape of the dose curve; as a rule, active = well fitted curve in the direction sought with a large enough effect; inconclusive = small, poorly fitted or top-dose-only effect, or another doubt; inactive = no such curve, though single readings can be large; an effect the other way counts as inactive or inconclusive.
# Tests used:
# [1] = Primary redox qHTS assay for identification of artifact compounds. (AID 1845223)
# Procedure, shortened: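 Amplex Red (25 uM) and HRP (250 mU/mL) in HBSS, with compounds for 15 min, then 250 uM DTT for 30 min, room temperature, dark. Fluorescence 525/598 nm read; normalized to DMSO and 10 uM DA3003; Hill fit.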
# [2] = Quantitative High-Throughput drug screen in 47 multiple myeloma cell lines against the NCATS MIPE library collection: FR4_PLB cell viability assay (AID 1918924; also: nearly all actives have a fitted effect of over 35% in size; also: potency is read from the fitted curve at half-maximal effect)
# Procedure, shortened: (§1)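 Myeloma cell lines, 500 cells per well, exposed to MIPE 4.0 library compounds for 48 h at 37C, 5% CO2. Viability from ATP by CellTiter-Glo luminescence; normalised to DMSO (100%) and media-only (0%) wells.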
# [3] = Quantitative High-Throughput drug screen in 47 multiple myeloma cell lines against the NCATS MIPE library collection: Delta47_JCRB cell viability assay (AID 1918925; also: nearly all actives have a fitted effect of over 45% in size; also: potency is read from the fitted curve at half-maximal effect)
# Procedure, shortened: (§2)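 CellTiter-Glo ATP luminescence gave viability after 48 h compound treatment at 37C of 500 multiple myeloma cells per well. Normalisation used DMSO-only wells as 100% and media-only wells as 0% viability; primary qHTS of approved and investigational drugs.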
# [4] = Quantitative High-Throughput drug screen in 47 multiple myeloma cell lines against the NCATS MIPE library collection: EJM_DSMZ cell viability assay (AID 1918926; also: nearly all actives have a fitted effect of over 30% in size; also: potency is read from the fitted curve at half-maximal effect)
# Procedure, shortened: as §2
# [5] = Quantitative High-Throughput drug screen in 47 multiple myeloma cell lines against the NCATS MIPE library collection: ARP1_JJKsccF8 cell viability assay (AID 1918928; also: nearly all actives have a fitted effect of over 40% in size; also: potency is read from the fitted curve at half-maximal effect)
# Procedure, shortened: (§3)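 Here, 48 h treatment with MIPE 4.0 agents at 37 °C preceded an ATP luminescence read. Plating density was 500 cells per well.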
# [6] = Quantitative High-Throughput drug screen in 47 multiple myeloma cell lines against the NCATS MIPE library collection: ARD_JJKsccE7 cell viability assay (AID 1918929; also: potency is read from the fitted curve at half-maximal effect)
# Procedure, shortened: as §2
# [7] = Quantitative High-Throughput drug screen in 47 multiple myeloma cell lines against the NCATS MIPE library collection: KMM1_JCRB cell viability assay (AID 1918960); also: nearly all actives have a fitted effect of over 30% in size; also: potency is read from the fitted curve at half-maximal effect
# Procedure, shortened: as §3
# [8] = Quantitative High-Throughput drug screen in 47 multiple myeloma cell lines against the NCATS MIPE library collection: JIM3_ECACC cell viability assay (AID 1918963; also: nearly all actives have a fitted effect of over 35% in size; also: potency is read from the fitted curve at half-maximal effect)
# Procedure, shortened: as §1
# [9] = Quantitative High-Throughput drug screen in 47 multiple myeloma cell lines against the NCATS MIPE library collection: JIM1_ECACC cell viability assay (AID 1918964; also: potency is read from the fitted curve at half-maximal effect)
# Procedure, shortened: as §2
# [10] = Quantitative High-Throughput drug screen in 47 multiple myeloma cell lines against the NCATS MIPE library collection: INA6_PLB cell viability assay (AID 1918965; also: nearly all actives have a fitted effect of over 55% in size; also: potency is read from the fitted curve at half-maximal effect)
# Procedure, shortened: as §1
# [11] = Quantitative High-Throughput drug screen in 47 multiple myeloma cell lines against the NCATS MIPE library collection: JJN3_DSMZ cell viability assay (AID 1918966; also: potency is read from the fitted curve at half-maximal effect; nearly all actives have a fitted effect of over 50% in size)
# Procedure, shortened: as §2
# [12] = Quantitative High-Throughput drug screen in 47 multiple myeloma cell lines against the NCATS MIPE library collection: H1112_PLB cell viability assay (AID 1918967; also: nearly all actives have a fitted effect of over 30% in size; also: potency is read from the fitted curve at half-maximal effect)
# Procedure, shortened: as §2
# [13] = Quantitative High-Throughput drug screen in 47 multiple myeloma cell lines against the NCATS MIPE library collection: KMS27_JCRB cell viability assay (AID 1918970); also: nearly all actives have a fitted effect of over 30% in size; also: potency is read from the fitted curve at half-maximal effect
# Procedure, shortened: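 Viability inhibition screen, 48 h compound exposure, luminescent ATP read-out.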
# [14] = Quantitative High-Throughput drug screen in 47 multiple myeloma cell lines against the NCATS MIPE library collection: KMS12BM_JCRB cell viability assay (AID 1918971); also: nearly all actives have a fitted effect of over 35% in size; also: potency is read from the fitted curve at half-maximal effect
# Procedure, shortened: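 Inhibition of cell viability is measured here. Each line was plated at 500 cells per well, treated with MIPE 4.0 drugs, kept 48 hours at 37C, then assayed for ATP content by CellTiter-Glo luminescence.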
# [15] = Quantitative High-Throughput drug screen in 47 multiple myeloma cell lines against the NCATS MIPE library collection: KMS12PE_JCRB cell viability assay (AID 1918972); also: nearly all actives have a fitted effect of over 30% in size; also: potency is read from the fitted curve at half-maximal effect
# Procedure, shortened: as §1
# [16] = Quantitative High-Throughput drug screen in 47 multiple myeloma cell lines against the NCATS MIPE library collection: AMO1_DSMZ cell viability assay (AID 1918927; also: nearly all actives have a fitted effect of over 30% in size; also: potency is read from the fitted curve at half-maximal effect)
# Procedure, shortened: as §2
# [17] = Quantitative High-Throughput drug screen in 47 multiple myeloma cell lines against the NCATS MIPE library collection: Karpas620_DSMZ cell viability assay (AID 1918959); also: nearly all actives have a fitted effect of over 30% in size; also: potency is read from the fitted curve at half-maximal effect
# Procedure, shortened: as §1
# [18] = Quantitative High-Throughput drug screen in 47 multiple myeloma cell lines against the NCATS MIPE library collection: Karpas25_ECACC cell viability assay (AID 1918968; also: nearly all actives have a fitted effect of over 35% in size; also: potency is read from the fitted curve at half-maximal effect)
# Procedure, shortened: as §2
# [19] = Quantitative High-Throughput drug screen in 47 multiple myeloma cell lines against the NCATS MIPE library collection: KHM11_PLB cell viability assay (AID 1918962); also: nearly all actives have a fitted effect of over 35% in size; also: potency is read from the fitted curve at half-maximal effect
# Procedure, shortened: as §1
# [20] = Quantitative High-Throughput drug screen in 47 multiple myeloma cell lines against the NCATS MIPE library collection: Karpas417_ECACC cell viability assay (AID 1918961); conditions: Karpas417 myeloma viability, CellTiter-Glo ATP luminescence, 48 h; viability (% of DMSO): at 45.8 µM (top of the series); also: potency is read from the fitted curve at half-maximal effect
# Procedure, shortened: as §1
Structure (SMILES),Potency [1],Potency [2],Potency [3],Potency [4],Potency [5],Potency [6],Potency [7],Potency [8],Potency [9],Potency [10],Potency [11],Potency [12],Potency [13],Potency [14],Potency [15],Potency [16],Potency [17],Potency [18],Potency [19],Potency [20]
Cn1cc(-c2[nH]c3cc(NC(=O)[C@H](N)C4CCCCC4)cc4c3c2C=NNC4=O)cn1,inactive,296 nM (active),935 nM (active),526 nM (active),7430 nM (active),4690 nM (active),526 nM (active),5260 nM (active),296 nM (active),209 nM (active),662 nM (active),935 nM (active),148 nM (active),1050 nM (active),1180 nM (active),,,,,
COc1ccc2c(OCc3nnc4ccc(-c5ccccc5)nn34)ccnc2c1,inactive,inactive,inactive,,inactive,,inactive,inactive,,,,inactive,,inactive,,inactive,inactive,inactive,,
CN(C)c1nc(Cc2ccc(NC(=O)c3ccc4ccccc4c3)cc2)nc(Cl)c1CC(=O)O,inactive,inactive,inactive,,inactive,inactive,,inactive,,inactive,,inactive,52.6 nM (active),inactive,16600 nM (active),,inactive,,inactive,
CN(C1CCc2c(c3ccccc3n2CC(=O)O)C1)S(=O)(=O)c1ccc(F)cc1 (centres undefined),inactive,inactive,,11800 nM (active),,5260 nM (active),2350 nM (active),inactive,,inactive,,inactive,1180 nM (active),,5260 nM (active),2640 nM (active),2960 nM (active),2090 nM (active),,743 nM (active)
Cc1cc(C(=O)N2CCN(c3cccc(Cl)c3)CC2)n(-c2ccccc2)n1,inactive,148 nM (active),833 nM (active),,590 nM (active),264 nM (active),187 nM (active),418 nM (active),11.8 nM (active),418 nM (active),,833 nM (active),148 nM (active),264 nM (active),743 nM (active),33.2 nM (active),29.6 nM (active),1320 nM (active),418 nM (active),
COc1cc(C(=O)N2CCC(N3CCN(C)CC3)CC2)ccc1Nc1ncc2c(n1)N(C)c1ccccc1C(=O)N2C,inactive,3720 nM (active),2640 nM (active),,2350 nM (active),1660 nM (active),1660 nM (active),14800 nM (active),,935 nM (active),3720 nM (active),,,1870 nM (active),1660 nM (active),2350 nM (active),3320 nM (active),11800 nM (active),,2090 nM (active)
CC(C)(O)CCc1ccc(OCc2cc(-c3cccc(OC(F)F)c3)c3ncccc3c2)cc1,inactive,inactive,,inactive,,inactive,inactive,inactive,,,,20900 nM (active),inactive,inactive,inactive,inactive,inactive,,,
COC(=O)Nc1nc2ccc(C(=O)c3ccc(F)cc3)cc2[nH]1,inactive,264 nM (active),418 nM (active),,418 nM (active),332 nM (active),,590 nM (active),,418 nM (active),2350 nM (active),,,833 nM (active),,296 nM (active),,,264 nM (active),
CC(=O)Nc1sc2c(c1-c1nc3ccccc3s1)CNC2,inactive,20900 nM (active),16600 nM (active),23500 nM (active),11800 nM (active),,inactive,18700 nM (active),,3720 nM (active),16600 nM (active),,inactive,11800 nM (active),20900 nM (active),,inactive,,26400 nM (active),
CC[C@@]1(O)C(=O)OCc2c1cc1n(c2=O)Cc2cc3cc(O)ccc3nc2-1,inactive,1180 nM (active),187 nM (active),372 nM (active),,2350 nM (active),148 nM (active),1660 nM (active),235 nM (active),16.6 nM (active),1870 nM (active),148 nM (active),18.7 nM (active),526 nM (active),1050 nM (active),,1870 nM (active),209 nM (active),590 nM (active),
C[C@@H]1COC(Nc2ccc3ncnc(Nc4ccc(OCc5nccs5)c(Cl)c4)c3c2)=N1,inactive,16600 nM (active),2640 nM (active),1050 nM (active),,4180 nM (active),10500 nM (active),2350 nM (active),13200 nM (active),4690 nM (active),,1320 nM (active),9350 nM (active),14800 nM (active),16600 nM (active),,14800 nM (active),2640 nM (active),,
